# Assay results published in PubChem BioAssay (NCATS).
# Results filed as inconclusive are left out. Active and inactive are the calls of the source. Calls come from the whole dose curve; as a rule, active = well fitted inhibition curve with a large enough effect; inconclusive = small, poorly fitted or top-dose-only effect; inactive = flat fitted curve, though single readings scatter.
# Assay: Primary qHTS for inhibitors of nuclear receptor binding SET domain protein 2 (NSD2) in an isogenic RCH-ACV NSD2 p.E1099K mutant (9B) (AID 1645876); note: nearly all actives have a fitted effect of over 70% in size
# Settings: RCH-ACV (leukaemia line) NSD2 E1099K (9B) viability, CellTiter-Glo, 72 h; series mostly up to 44.9 µM; activity change, negative = viability loss: at the top concentration
# % is set by controls: 0 for no effect and ±100 for the full control effect; potency is the fitted concentration of half-maximal effect.
Compound,"activity change, negative = viability loss",outcome,Potency
C[C@@H]1O[C@@H](O[C@H]2[C@@H]3C=CO[C@@H](O[C@@H]4O[C@H](CO)[C@@H](O)[C@H](O)[C@H]4O)[C@@H]3[C@@]3(CO)O[C@@H]23)[C@H](O)[C@H](OC(=O)/C=C/c2ccc(O)c(O)c2)[C@H]1O,-9.08% [at 17.3 µM] (inactive),,
CC(C)c1ccc2c(c1)C(=O)CC1C(C)(C(=O)O)CCCC21C (configuration not stated),-23.9% (inactive),,
CC1(C)CC[C@]2(C(=O)O[C@@H]3O[C@H](CO[C@@H]4O[C@H](CO[C@@H]5O[C@H](CO)[C@H](O)[C@H](O)[C@H]5O)[C@@H](O)[C@H](O)[C@H]4O)[C@@H](O)[C@H](O[C@@H]4O[C@H](CO)[C@@H](O)[C@H](O)[C@H]4O)[C@H]3O)[C@H](O)C[C@]3(C)C(=CCC4[C@@]5(C)CC[C@H](O[C@@H]6OC[C@@H](O)[C@H](O)[C@H]6O)[C@@](C)(C(=O)O)C5CC[C@]43C)[C@@H]2C1 (some centres not stated),,inactive [at 9.23 µM],
C/C=C1/[C@H](O[C@@H]2O[C@H](CO)[C@@H](O)[C@H](O)[C@H]2O)OC=C(C(=O)OC)[C@H]1CC(=O)OCCc1ccc(OC(=O)C[C@@H]2C(C(=O)OC)=CO[C@@H](O[C@@H]3O[C@H](CO)[C@@H](O)[C@H](O)[C@H]3O)/C2=C/C)cc1,-12% [at 9.23 µM] (inactive),,
O=C1C(Cl)=C(N2CCOCC2)C(=O)N1c1ccc(Cl)c(Cl)c1,,,7.96 µM (active)
CC(CC(C)O[C@@H]1O[C@H](CO)[C@@H](O)[C@H](O)[C@H]1O)OC(=O)/C=C/c1ccc(O)cc1 (some centres not stated),-19.2% [at 17.3 µM] (inactive),,
CC1OC(O[C@@H]2[C@@H](O)[C@H](OC(=O)[C@]34CCC(C)(C)C[C@H]3C3=CCC5[C@@]6(C)CC[C@H](O[C@@H]7O[C@H](C(=O)O)[C@@H](O)[C@H](O[C@@H]8OC[C@@H](O)[C@H](O)[C@H]8O)[C@H]7O[C@@H]7O[C@H](CO)[C@H](O)[C@H](O)[C@H]7O)[C@@](C)(C=O)C6CC[C@@]5(C)[C@]3(C)C[C@H]4O)O[C@H](C)[C@@H]2OC2OC(C)C(OC3OCC(O)C(O)C3O)C(O)C2O)C(O)C(O)C1O (some centres not stated),-4.28% [at 9.23 µM] (inactive),,
O=C(O[C@@H]1O[C@H](CO)[C@@H](O)[C@H](O)[C@H]1O)c1ccccc1,,inactive,
C[C@]1(C2CCCC2)Cc2cc(OCC(=O)O)c(Cl)c(Cl)c2C1=O,,inactive,
CC(C)(O)C1CCC2(C)CCCC(C)(O)C2C1 (configuration not stated),-15.2% (inactive),,
C[C@@H]1CC2OC(=O)C3=C2C(CCC3O)[C@@]12C[C@@H](c1ccoc1)OC2=O (some centres not stated),-5.1% (inactive),,
C=C1C[C@]23C[C@H]1CC[C@H]2[C@]1(C)CC[C@H](O)[C@@](C)(C(=O)O)[C@H]1[C@@H]3C(=O)O,-17.6% (inactive),,
C[C@@H]1C[C@@H](O)[C@@]2(CO)C(CO)=CCC[C@@H]2[C@@]12C[C@@H](c1ccoc1)OC2=O,-5.25% (inactive),,
CC1(C)CC[C@]2(C(=O)O[C@@H]3O[C@H](CO)[C@@H](O)[C@H](O)[C@H]3O)CC[C@]3(C)C(=CCC4[C@@]5(C)CC[C@H](O[C@H]6O[C@H](CO)[C@@H](O)[C@H](O[C@@H]7O[C@H](CO)[C@@H](O)[C@H](O)[C@H]7O)[C@H]6O)C(C)(C)C5CC[C@]43C)[C@@H]2C1 (some centres not stated),3.49% [at 9.23 µM] (inactive),,
C=C1[C@@H]2CC[C@@]3(C)[C@H](c4ccoc4)OC(=O)C[C@]13O[C@H]1CC(=O)C(C)(C)[C@H](C(O)C(=O)OC)[C@]12C (some centres not stated),-0.409% [at 17.3 µM] (inactive),,
COc1cc(/C=C/C(=O)OC[C@H]2O[C@@H](OC3CC(C)=C(C(=O)O)C(C)(C)C3)[C@H](O)[C@@H](O)[C@@H]2O)cc(OC)c1O (some centres not stated),2.34% [at 17.3 µM] (inactive),,
C=C1CC/C=C(/C(=O)O)CCC2C1CC2(C)C (configuration not stated),,inactive,
CC(C)C1CCC(CO)=CC1/C=C(\CO)C(=O)OCC1(O)CCC(C(C)C)C2C=C(C(=O)O)COC(=O)C21 (configuration not stated),-9.53% [at 17.3 µM] (inactive),,
CC(=O)c1c(C)cccc1O[C@@H]1O[C@H](CO)[C@@H](O)[C@H](O)[C@H]1O,-2.14% (inactive),,
CCC(C)/C=C(C)/C=C/C1=CC2=C(Cl)C(=O)C(C)(OC(C)=O)C(=O)C2=CN1CCCCC(N)C(=O)O (configuration not stated),-4.55% [at 17.3 µM] (inactive),,
CC1OC(OC2C(OC(=O)[C@]34CCC(C)(C)C[C@H]3C3=CCC5[C@@]6(C)CC[C@H](OC7OC(C(=O)O)C(O)C(O)C7O)C(C)(C)C6CC[C@@]5(C)[C@]3(C)CC4O)OC(CO)C2O)C(O)C(O)C1OC1OCC(O)C(O)C1O (some centres not stated),-7.94% [at 9.23 µM] (inactive),,
C=C1C(OC(C)=O)CCC2(C)CCC(C(C)(C)O)CC12 (configuration not stated),-12.9% (inactive),,
CC1(C)CCC[C@]2(C)C1CC=C(CO)[C@H]2CC/C(=C/CO)CO (some centres not stated),-19.3% (inactive),,
CCC(C)/C=C(C)/C=C/C1=CC2=C(Cl)C(=O)C(C)(OC(C)=O)C(=O)C2=CN1C(CC(=O)O)C(=O)O (configuration not stated),-15.4% [at 17.3 µM] (inactive),,
CC(=C\C(C)O)/C=C(\C)C(=O)CC1CC(CC(N)=O)CC(=O)O1 (configuration not stated),,inactive,
C=C1C(OC(C)=O)CCC2(C)CC3(O)OC(=O)C(C)=C3CC12 (configuration not stated),-14% (inactive),,
CC(C)(O)C(O)C(=O)OCc1ccc(O[C@@H]2O[C@H](CO)[C@@H](O)[C@H](O)[C@H]2O)cc1 (some centres not stated),,inactive [at 17.3 µM],
